Test results as given in PubChem BioAssay.
The source made the active and inactive calls.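 Rule for the calls: active = viability loss from added drug above about 55%, and viability with drug at most 40%, in both replicates (limit read from the data, passing the limit was not always enough); inconclusive = both conditions met in only one replicate; inactive = neither replicate meets both conditions.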

Test: reversal of MRP1-mediated doxorubicin resistance, pilot screen, H69AR cells, doxorubicin co-treatment (AID 601)
Details: H69AR cells + 2 uM doxorubicin, CellTiter-Glo, 72 h; at 10 µM; active compounds read high

| Compound | differential viability (reversal) |
| --- | --- |
| Cc1cccn2c(=O)c3cc(C(=O)NC4CCCC4)c(=N)n(C4CCCC4)c3nc12 | 15.5% (inactive) |
| Cc1ccc(Cl)cc1N1CCN(C(=O)c2cn(C)c(=O)c3c2c2ccccc2n3C)CC1 | -28.7% (inactive) |
| Cc1cc(C)c2ccc(N)nc2c1O | -7.52% (inactive) |
| CCC(=O)Oc1ccc(C(CC)C(CC)c2ccc(OC(=O)CC)cc2)cc1 (stereo not given) | -16.4% (inactive) |
| Cc1ccc2[nH]c3c(c2c1)CN(C(=O)CN1CCN(c2cccc(C)c2C)CC1)CC3 | -6.55% (inactive) |
| CN1CCN(C2=Nc3cc(Cl)ccc3Nc3ccccc32)CC1 | 17% (inactive) |
| COc1ccccc1NC(=O)c1oc2ccccc2c1NC(=O)c1cc(OC)c(OC)c(OC)c1 | -18.4% (inactive) |
| CCOC(=O)c1cc(-c2ccc(Cl)s2)nc2c1c(C)nn2C | -26.2% (inactive) |
| O=C(O)c1ccc2c3c(ncnc13)-c1ccccc1C2=O | -19.5% (inactive) |
| COc1cc2nc(N3CCN(C(=O)c4ccco4)CC3)nc(N)c2cc1OC | -13.4% (inactive) |
| Cc1nnc(NCc2n[nH]c(=O)c3ccccc23)c2ccccc12 | -14.8% (inactive) |
| CCN(CC)S(=O)(=O)c1ccc2[nH]cc(C(=O)NCCC3=CCCCC3)c(=O)c2c1 | -40.9% (inactive) |
| CCCCn1c(SCc2ccc(Cl)cc2)nc2c1c(=O)[nH]c(=O)n2C | 6.03% (inactive) |
| O=C(CNCCC1=CCCCC1)Nc1ccccc1N1CCCCC1 | -5.31% (inactive) |
| COc1cc2c(C#N)c(N3CCN(c4ccccc4OC)CC3)nc(N)c2c(N)n1 | 4.45% (inactive) |
